Reference: ChEMBL document CHEMBL1157539, “Thousands of chemical starting points for antimalarial lead identification” (Nature, 2010)

System: HepG2
Experiment: GSK_TCMDC: Percent inhibition of human HepG2 cell line. Test compounds present at 10uM.
Format: functional

Row | SMILES | Inhibition [%]
1 | CN(/N=C/c1ccc(Cl)cc1)c1nc(NCCc2ccc(O)cc2)nc(N2CCNCC2)n1 | 10
2 | CCN(CC)CCc1ccc2c(=O)cc(CCc3cccc(F)c3F)n(CC(=O)N(C)Cc3ccc(-c4ccc(C(F)(F)F)cc4)cc3)c2c1.O=C(O)C(O)C(O)C(=O)O | 98
3 | NS(=O)(=O)c1cccc(Nc2nc(N[C@@H]3CCNC3)nc3cc[nH]c(=O)c23)c1.O=C(O)C(F)(F)F | 7
